The list is not random: actives were taken first. Their share in the collection is about 2.2%.
TWEAK-Fn14 inh: inhibitors of TWEAK-Fn14 signaling, primary screen, luciferase reporter cells, uHTS; TWEAK-stimulated Fn14 reporter cells, luciferase luminescence, 8 h; inhibition, % at 10 µM; actives 2% (n = 360,000); AID 1159606, 2016; in the data active = inhibition above about 50%
LGR2 antag: inhibitors of bursicon-induced LGR2 CRE-luciferase signal, primary screen, cell-based, HEK293, CRE-luciferase reporter, bursicon stimulation; Drosophila bursicon receptor LGR2 (rickets); bursicon-stimulated, 4 h; inhibition, % at 9.99 µM; actives 0.35% (n = 380,000);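 active = drop in luminescence signal, shown as inhibition above about 50% in the replicate tests, limit read from the data, passing the limit was not always enough; inconclusive = probably only some replicates passing the limit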;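 also: agonist challenge used bursicon conditioned medium at about half maximal strength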
HSP90 inh: HSP90 inhibitors, primary screen, cell lysate, luminescence. actives 0.91% (n = 290,000). inhibition, % at 5.6 µM. Rabbit reticulocyte lysate, luciferase refolding luminescence, 3 h. Heat shock protein HSP 90 (rabbit reticulocyte lysate; luciferase refolding);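 active = inhibition above the screen-wide mean plus 3 SD, computed separately per campaign, cut at about 16% in these data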;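 also: 0% = DMSO wells and 100% = 60 µM geldanamycin wells; inhibitors lower the luminescence because luciferase stays unfolded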
TROY signal inh: inhibitors of TROY-driven NF-kB signaling, primary screen, Q293 LMP1-TROYcd cells, NF-kB luciferase, uHTS; Q293 LMP1-TROYcd NF-kB luciferase reporter, 4 h; inhibition, % at 10 µM; actives 0.98% (n = 360,000); AID 1347056, 2019;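 active = compounds whose plate-normalised and pattern-corrected inhibition of the luciferase reporter signal at the single screening dose is 50% or more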
Numbers without * were called inactive.

CN1CCN(C(=O)C[C@@H]2C[C@@H]3c4cc(NC(=O)Nc5ccc(C(F)(F)F)cc5)ccc4O[C@@H]3[C@@H](CO)O2)CC1 was read as LGR2 antag -20.1.
For CCC(=O)Nc1ccc2c(c1)C(=O)N(C)C[C@@H](OC)[C@@H](C)CN(CCc1ccccc1)[C@@H](C)CO2 the results were LGR2 antag 0.4.
O=C(Nc1ccc2c(c1)OCCO2)c1cc(F)c(F)cc1Cl was read as TWEAK-Fn14 inh -23.5, LGR2 antag -44.5, HSP90 inh 0.4 and TROY signal inh -55.7.
Screening Clc1cccc(Cl)c1C1Nc2cccc3cccc(c23)N1 returned TWEAK-Fn14 inh 0.4, LGR2 antag -4.8, HSP90 inh 4.6 and TROY signal inh 24.6.
O=C(Nc1sc2c(c1C(=O)O)CCCCC2)c1ccco1 was read as TWEAK-Fn14 inh 55.5*, HSP90 inh 8.0 and TROY signal inh 0.7.
Screening Cc1nnc(SCC(=O)Nc2ccc(-c3nc4ccccc4s3)cc2)s1 returned TWEAK-Fn14 inh 77.4*, HSP90 inh -6.3 and TROY signal inh 54.7*.
For O=c1[nH]n(-c2ccc(F)cc2)c2ncccc12 the results were TWEAK-Fn14 inh -21.0, HSP90 inh -3.0 and TROY signal inh -6.5.
O=C1c2ccccc2C(=O)c2[nH]cnc21 was read as TWEAK-Fn14 inh -10.8, LGR2 antag 8.9, HSP90 inh -0.6 and TROY signal inh -7.6.
`CN(CC1CCCO1)S(=O)(=O)c1ccc(C(=O)Nc2ccc3c(c2)OCO3)cc1` (stereo not drawn) gave TWEAK-Fn14 inh -13.3, LGR2 antag -5.7, HSP90 inh 2.3 and TROY signal inh 3.8.
`O=C(N/N=C1/C(=O)c2cccc3cccc1c23)c1ccc(Cl)cc1` gave TWEAK-Fn14 inh 106.0*, HSP90 inh 0.0 and TROY signal inh -36.2.
For O=C(C[C@@H]1C=C[C@H](NS(=O)(=O)c2ccc(F)cc2)[C@@H](CO)O1)NC1CCC1 the results were LGR2 antag 8.7.
Screening O=C(/C=C/c1ccc2c(c1)OCO2)Nc1nc(-c2ccccc2)cs1 returned TWEAK-Fn14 inh 87.7*, HSP90 inh -0.1 and TROY signal inh 61.5*.
For C[C@H]1CCCCO[C@H](CN(C)C(=O)Nc2ccc(C(F)(F)F)cc2)[C@@H](C)CN([C@@H](C)CO)C(=O)c2cc(NC(=O)Nc3ccccc3)ccc2O1 the results were LGR2 antag 1.9.
C[C@@H]1CN([C@H](C)CO)S(=O)(=O)c2ccc(C#CCN(C)C)cc2O[C@H]1CN(C)Cc1ccccc1 was read as LGR2 antag -5.3.
Screening O=C(c1ccccn1)N1CC(=O)N2[C@H](C1)[C@H](c1ccc(C#CC3CCCC3)cc1)[C@@H]2CO returned LGR2 antag 1.2.
Cc1ccc(-c2csc(NC(=O)c3ccc4c(=O)n5c(nc4c3)CCCCC5)n2)cc1 was read as TWEAK-Fn14 inh 70.1*, LGR2 antag 14.5, HSP90 inh -0.7 and TROY signal inh -25.9.
CCn1c(=O)c2c(cnn2C)c2ccccc21 was read as TWEAK-Fn14 inh 58.1*, HSP90 inh -1.1 and TROY signal inh 43.0.
Screening COc1cc2c(cc1NC(=O)C(Cl)Cl)-c1ccc(NC(=O)C(Cl)Cl)cc1C2 returned TWEAK-Fn14 inh 81.1*, LGR2 antag 0.3 and TROY signal inh -35.5.
Screening CC(C)CC#Cc1ccc([C@@H]2[C@H]3CN(C(=O)Cc4ccccc4)CC(=O)N3[C@H]2CO)cc1 returned LGR2 antag 4.3.
`Cc1c(/C=N/n2cnnc2)c2ccccc2n1CCOc1ccc(Cl)cc1` gave TWEAK-Fn14 inh 48.4, HSP90 inh 0.1 and TROY signal inh 54.4*.
`Cn1nnnc1Sc1ncnc2scc(-c3ccccc3)c12` gave TWEAK-Fn14 inh 28.3, LGR2 antag 28.6, HSP90 inh 3.1 and TROY signal inh 33.5.
For CNC[C@H]1Oc2c(NS(=O)(=O)c3ccc(C)cc3)cccc2C(=O)N([C@H](C)CO)C[C@H]1C the results were LGR2 antag -7.0.
CC=Cc1ccc2n(c1=O)C[C@@H]1[C@@H](CO)[C@H](C(=O)N3CCc4ccccc4C3)[C@H]2N1Cc1ccncc1 (mixture of isomers) was read as LGR2 antag 13.9.
For CC(C)CCN1C(=O)c2ccc(C(=O)Nc3ccc(Br)cc3C(=O)O)cc2C1=O the results were TWEAK-Fn14 inh -3.4, LGR2 antag -2.9, HSP90 inh -1.9 and TROY signal inh 57.6*.
Screening COc1cc(-c2ccc3sc(-c4ccsc4)c(C#CCO)c3c2)cc(OC)c1OC returned TWEAK-Fn14 inh 60.5*, LGR2 antag 14.5 and TROY signal inh 42.2.
Screening COc1ccc(-c2coc3c(C(=O)Nc4cc(OC)c(OC)c(OC)c4)cccc23)c(C)c1 returned TWEAK-Fn14 inh 92.6*, LGR2 antag 57.9* and TROY signal inh 63.4*.
COc1ccc(C(=O)N2CCC(C(=O)Nc3ccc4c(c3)OCCO4)CC2)cc1 was read as TWEAK-Fn14 inh 79.3*, HSP90 inh 9.1 and TROY signal inh 48.0.
For CC(=O)Oc1ccc(C(=O)NCCc2ccccc2)cc1 the results were TWEAK-Fn14 inh 59.6*, LGR2 antag 14.7, HSP90 inh 15.9 and TROY signal inh 17.5.
For CC(=O)NNc1nc2ccccc2s1 the results were TWEAK-Fn14 inh 89.5*, HSP90 inh 2.6 and TROY signal inh 83.5*.
CC(=O)C(=Cc1ccc(Cl)cc1)C(=O)c1ccccc1 was read as TWEAK-Fn14 inh 94.6*, LGR2 antag 16.0 and TROY signal inh 19.4.
`COc1ccc(S(=O)(=O)N(C)C[C@H]2Oc3ccc(NC(=O)Nc4ccc(F)cc4)cc3C(=O)N([C@@H](C)CO)C[C@H]2C)cc1` gave LGR2 antag 25.8.
`N#C[C@@H]1[C@@H](c2ccccc2-c2cccc(F)c2)[C@H](CO)N1C(=O)C1CCCCC1` gave LGR2 antag 2.4.
For COc1ccc(OC)c(NC(=O)c2cnc3n(c2=O)CCS3)c1 the results were TWEAK-Fn14 inh 8.1, LGR2 antag -11.3, HSP90 inh -1.5 and TROY signal inh -25.9.
Screening COc1ccc2nc(NC(=O)C3CCN(S(=O)(=O)c4cccc5nsnc45)CC3)sc2c1 returned TWEAK-Fn14 inh 97.3*, HSP90 inh 3.6 and TROY signal inh 61.5*.
O=Cc1cn(CCC(=O)O)nc1-c1cccc(Br)c1 was read as TWEAK-Fn14 inh 5.9, HSP90 inh 0.4 and TROY signal inh 5.8.
For C[C@@H]1CN([C@@H](C)CO)C(=O)c2cc(NS(=O)(=O)c3cn(C)cn3)ccc2O[C@@H]1CN(C)C(=O)Nc1ccc(C(F)(F)F)cc1 the results were LGR2 antag 13.7.

Source: PubChem BioAssay (several laboratories)
